Publication PMC5540273 (PLoS ONE, 2017)

Assays:
Settings in all cases: concentration: 1 μM, replicates: in singlicate; n = 1
PRKR = system: T1, PRKR
T1 construct: gene EIF2AK2

PRKX = system: PRKX
PRP4 = system: PRP4
PYK2 = system: T2, PYK2
T2 construct: gene PTK2B

QSK = system: QSK
RAF1 = system: RAF1
RET = system: RET
RIOK1 = system: RIOK1
RIOK2 = system: RIOK2
RIOK3 = system: RIOK3
RIPK1 = system: RIPK1
RIPK2 = system: RIPK2
RIPK4 = system: RIPK4
RIPK5 = system: RIPK5
ROCK1 = system: ROCK1
ROCK2 = system: ROCK2
ROS1 = system: ROS1
[1] = system: RPS6KA4(Kin.Dom.1-N-terminal)
[2] = system: RPS6KA4(Kin.Dom.2-C-terminal)
[3] = system: RPS6KA5(Kin.Dom.1-N-terminal)
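Also: KINOMEscan kinase panel screen.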

## O=C(Nc1ccccc1F)NC1CCN(c2ccnc(Nc3ccc(F)cc3)n2)C1 (centres unmarked) [GSK1379722]
PRKR
  %Inh: 0%
PRKX
  %Inh: 17%
PRP4
  %Inh: 27%
PYK2
  %Inh: 0%
QSK
  %Inh: 15%
RAF1
  %Inh: 19%
RET
  %Inh: 8%
RIOK1
  %Inh: 24%
RIOK2
  %Inh: 0%
RIOK3
  %Inh: 15%
RIPK1
  %Inh: 0%
RIPK2
  %Inh: 0%
RIPK4
  %Inh: 98.7%
RIPK5
  %Inh: 0%
ROCK1
  %Inh: 11%
ROCK2
  %Inh: 16%
ROS1
  %Inh: 22%
[1]
  %Inh: 6%
[2]
  %Inh: 0%
[3]
  %Inh: 20%

## FC(F)(F)c1cc(Nc2nccc(-c3c(-c4ccc(Cl)cc4)nn4ncccc34)n2)ccc1Cl [GW829351]
PRKR
  %Inh: 26%
PRKX
  %Inh: 0%
PRP4
  %Inh: 14%
PYK2
  %Inh: 0%
QSK
  %Inh: 0%
RAF1
  %Inh: 1%
RET
  %Inh: 0%
RIOK1
  %Inh: 0%
RIOK2
  %Inh: 0%
RIOK3
  %Inh: 0%
RIPK1
  %Inh: 0%
RIPK2
  %Inh: 6%
RIPK4
  %Inh: 0%
RIPK5
  %Inh: 0%
ROCK1
  %Inh: 50%
ROCK2
  %Inh: 0%
ROS1
  %Inh: 0%
[1]
  %Inh: 0%
[2]
  %Inh: 0%
[3]
  %Inh: 0%

## CS(=O)(=O)CCNCc1ccc(-c2ccc3ncnc(Nc4ccc(OCc5ccccc5)c(Cl)c4)c3c2)o1.Cl [GW574783]
PRKR
  %Inh: 0%
PRKX
  %Inh: 17%
PRP4
  %Inh: 12%
PYK2
  %Inh: 0%
QSK
  %Inh: 2%
RAF1
  %Inh: 19%
RET
  %Inh: 0%
RIOK1
  %Inh: 32%
RIOK2
  %Inh: 6%
RIOK3
  %Inh: 0%
RIPK1
  %Inh: 9%
RIPK2
  %Inh: 79%
RIPK4
  %Inh: 0%
RIPK5
  %Inh: 0%
ROCK1
  %Inh: 22%
ROCK2
  %Inh: 21%
ROS1
  %Inh: 0%
[1]
  %Inh: 32%
[2]
  %Inh: 0%
[3]
  %Inh: 28%

## Nc1nc(-c2ccccn2)c(-c2ccnc3ccccc23)s1 [GW548057]
PRKR
  %Inh: 1%
PRKX
  %Inh: 0%
PRP4
  %Inh: 66%
PYK2
  %Inh: 20%
QSK
  %Inh: 0%
RAF1
  %Inh: 15%
RET
  %Inh: 23%
RIOK1
  %Inh: 19%
RIOK2
  %Inh: 0%
RIOK3
  %Inh: 27%
RIPK1
  %Inh: 16%
RIPK2
  %Inh: 15%
RIPK4
  %Inh: 2%
RIPK5
  %Inh: 14%
ROCK1
  %Inh: 27%
ROCK2
  %Inh: 33%
ROS1
  %Inh: 1%
[1]
  %Inh: 12%
[2]
  %Inh: 0%
[3]
  %Inh: 21%

## O=C(CCO)NCCn1ccc2ncnc(Nc3ccc(Oc4cccc(C(F)(F)F)c4)c(Cl)c3)c21
PRKR
  %Inh: 0%
PRKX
  %Inh: 0%
PRP4
  %Inh: 8%
PYK2
  %Inh: 0%
QSK
  %Inh: 0%
RAF1
  %Inh: 0%
RET
  %Inh: 0%
RIOK1
  %Inh: 0%
RIOK2
  %Inh: 0%
RIOK3
  %Inh: 0%
RIPK1
  %Inh: 0%
RIPK2
  %Inh: 7%
RIPK4
  %Inh: 0%
RIPK5
  %Inh: 0%
ROCK1
  %Inh: 0%
ROCK2
  %Inh: 0%
ROS1
  %Inh: 0%
[1]
  %Inh: 18%
[2]
  %Inh: 0%
[3]
  %Inh: 3%

## CCC(CC)(CC)n1cnc2c(N)ncnc21 [SKF-97620]
PRKR
  %Inh: 0%
PRKX
  %Inh: 0%
PRP4
  %Inh: 14%
PYK2
  %Inh: 7%
QSK
  %Inh: 27%
RAF1
  %Inh: 7%
RET
  %Inh: 4%
RIOK1
  %Inh: 21%
RIOK2
  %Inh: 8%
RIOK3
  %Inh: 0%
RIPK1
  %Inh: 0%
RIPK2
  %Inh: 1%
RIPK4
  %Inh: 41%
RIPK5
  %Inh: 25%
ROCK1
  %Inh: 44%
ROCK2
  %Inh: 0%
ROS1
  %Inh: 0%
[1]
  %Inh: 24%
[2]
  %Inh: 13%
[3]
  %Inh: 14%

## Cc1ccc(NC(=O)c2cccc(C#N)c2)cc1-c1ccc(C(=O)Nc2ccncc2)cc1 [GSK1398463]
PRKR
  %Inh: 0%
PRKX
  %Inh: 14%
PRP4
  %Inh: 0%
PYK2
  %Inh: 1%
QSK
  %Inh: 3%
RAF1
  %Inh: 51%
RET
  %Inh: 7%
RIOK1
  %Inh: 21%
RIOK2
  %Inh: 0%
RIOK3
  %Inh: 0%
RIPK1
  %Inh: 2%
RIPK2
  %Inh: 3%
RIPK4
  %Inh: 38%
RIPK5
  %Inh: 8%
ROCK1
  %Inh: 22%
ROCK2
  %Inh: 0%
ROS1
  %Inh: 0%
[1]
  %Inh: 9%
[2]
  %Inh: 0%
[3]
  %Inh: 26%

## N#Cc1ccc(Oc2ccc(Nc3ncnc4cc[nH]c34)cc2Cl)cc1
PRKR
  %Inh: 0%
PRKX
  %Inh: 7%
PRP4
  %Inh: 0%
PYK2
  %Inh: 10%
QSK
  %Inh: 0%
RAF1
  %Inh: 0%
RET
  %Inh: 19%
RIOK1
  %Inh: 21%
RIOK2
  %Inh: 8%
RIOK3
  %Inh: 1%
RIPK1
  %Inh: 2%
RIPK2
  %Inh: 26%
RIPK4
  %Inh: 0%
RIPK5
  %Inh: 6%
ROCK1
  %Inh: 2%
ROCK2
  %Inh: 0%
ROS1
  %Inh: 0%
[1]
  %Inh: 0%
[2]
  %Inh: 8%
[3]
  %Inh: 20%

## O=C(Nc1ccccc1)Nc1ccc(Oc2ccc3nccn3n2)cc1
PRKR
  %Inh: 0%
PRKX
  %Inh: 0%
PRP4
  %Inh: 0%
PYK2
  %Inh: 0%
QSK
  %Inh: 0%
RAF1
  %Inh: 31%
RET
  %Inh: 0%
RIOK1
  %Inh: 49%
RIOK2
  %Inh: 0%
RIOK3
  %Inh: 0%
RIPK1
  %Inh: 11%
RIPK2
  %Inh: 88%
RIPK4
  %Inh: 0%
RIPK5
  %Inh: 0%
ROCK1
  %Inh: 0%
ROCK2
  %Inh: 0%
ROS1
  %Inh: 0%
[1]
  %Inh: 50%
[2]
  %Inh: 0%
[3]
  %Inh: 0%

## Cc1ccc(O)cc1Nc1cc(C(F)(F)F)nc2ccc(-c3ccncc3)cc12 [GW630823]
PRKR
  %Inh: 0%
PRKX
  %Inh: 8%
PRP4
  %Inh: 0%
PYK2
  %Inh: 17%
QSK
  %Inh: 0%
RAF1
  %Inh: 0%
RET
  %Inh: 9%
RIOK1
  %Inh: 14%
RIOK2
  %Inh: 0%
RIOK3
  %Inh: 13%
RIPK1
  %Inh: 13%
RIPK2
  %Inh: 17%
RIPK4
  %Inh: 0%
RIPK5
  %Inh: 15%
ROCK1
  %Inh: 0%
ROCK2
  %Inh: 0%
ROS1
  %Inh: 5%
[1]
  %Inh: 8%
[2]
  %Inh: 0%
[3]
  %Inh: 0%
